Data taken from PubChem BioAssay (NCI).
This is part of a sample that, as a whole, favours compounds with a hit. Of some 79,000 tested, about 15% had one in any assay. Unmarked numbers belong to inactive results. Activity calls are given as the source filed them. Cut-off read from the data, not from the text of the source: active = growth inhibition above about 70%; inactive = the rest.

Experiments:
[1] = NCI Yeast Anticancer Drug Screen. Data for the rad50 strain (AID 155);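 note: 0% = growth of vehicle-only cultures of the same strain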; settings: S. cerevisiae rad50 strain growth inhibition; at 50.0 µM; stronger effect = higher value
Summary of the method: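 A DNA repair-deficient yeast mutant serves as the test organism; compound-induced growth inhibition is calculated against vehicle-treated cells.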

[2] = NCI Yeast Anticancer Drug Screen. Data for the mec2-1 strain (AID 157); settings: S. cerevisiae mec2-1 strain, at 50.0 µM, stronger effect = higher value
Summary of the method: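 mec2-1 yeast strain, carrying an alteration in DNA damage repair or cell cycle control, was exposed to compounds; growth inhibition was measured relative to vehicle-treated controls.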

[3] = NCI Yeast Anticancer Drug Screen. Data for the sgs1 mgt1 strain (AID 161);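 note: 0% = growth of cultures given vehicle only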; settings: S. cerevisiae sgs1 mgt1 strain, at 50.0 µM, stronger effect = higher value
Summary of the method: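 Growth of a repair-deficient yeast mutant was monitored after compound treatment and expressed as inhibition relative to vehicle-treated cultures.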

[4] = NCI Yeast Anticancer Drug Screen. Data for the cln2 rad14 strain (AID 165);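 note: 0% = growth equal to vehicle treated cultures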; settings: S. cerevisiae cln2 rad14 strain, at 50.0 µM, stronger effect = higher value
Summary of the method: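 Yeast carrying cln2 and rad14 alterations (cell cycle control and DNA damage repair) were exposed to compounds. Growth inhibition was measured against vehicle-treated controls.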

[5] = NCI Yeast Anticancer Drug Screen. Data for the bub3 strain (AID 167); settings: S. cerevisiae bub3 mutant strain, at 50.0 µM, stronger effect = higher value
Summary of the method: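 Inhibition values come from growth of compound-treated mutant yeast normalised to vehicle-treated controls.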

[6] = NCI Yeast Anticancer Drug Screen. Data for the mlh1 rad18 strain (AID 175); settings: S. cerevisiae mlh1 rad18 strain growth inhibition; at 50.0 µM; stronger effect = higher value
Summary of the method: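 Growth inhibition of the yeast strain was measured after compound exposure and expressed relative to vehicle-treated controls. The strain carries defined defects in DNA damage repair.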

| SMILES | growth inhibition [1] | growth inhibition [2] | growth inhibition [3] | growth inhibition [4] | growth inhibition [5] | growth inhibition [6] |
| --- | --- | --- | --- | --- | --- | --- |
| N#CC(C#N)=CN1CCCC1 | -19.6% | 9.4% | -6.45% | -12.3% | -5.95% | -1.7% |
| Cc1cc([N+](=O)[O-])c(Cl)cc1Cl | -22.8% | 25.3% | -9.35% | 26.5% | 12.2% | 5.5% |
| C[C@]12CCC(=O)C=C1CC[C@@H]1[C@@H]2CC[C@]2(C)C(=O)NC(=O)C[C@@H]12 | -1.65% | -15.8% | 32.6% | 24.9% | -3% | -16.9% |
| CC(C)(C)NCC1CCCC1 | 0.55% | -1.5% | 2.4% | -22.9% | -11.4% | -3.8% |
| COc1ccc(-c2c(-c3ccccc3)oc(/N=C/c3ccccc3)c2-c2ccccc2)cc1 | 8.35% | -0.75% | 4.9% | -2.8% | 2.25% | 13.8% |
| N#Cc1ccc(OCCCCCOc2ccc(C#N)cc2I)c(I)c1 | -4.5% | -2.05% | -8% | -22.8% | -0.85% | -44.1% |
| CC/C(C)=C1/CC(C)(C)N=C1C | -11.7% | -43.5% | -10% | -20.6% | -12.2% | -22.6% |
| O=C(Nc1ccc(C(=O)O)cc1)Nc1nccs1 | 16.9% | 6.5% | 18% | -16.7% | 7.2% | 43.7% |
| COC(=O)c1nc(N)nc(C(=O)OC)c1C(=O)c1ccc([N+](=O)[O-])cc1 | -20.9% | -23.6% | -37% | -22% | -44.8% | -41% |
| COc1ccc(C(O)C2c3c(cc4c(c3OC)OCO4)CCN2C)c(CO)c1OC (configuration not stated) | 14.4% | 12.8% | 17.6% | 37.5% | 17.9% | 7.45% |
| CCC1(C)CCC(C)(CC)c2cc(C)ccc21 (configuration not stated) | 9.9% | 9.15% | -6.95% | -16.8% | 8.4% | 25.9% |
| CN(C)/C=N/c1cc(=O)n(C)c(=O)n1C | 48.2% | 13.4% | 1.85% | 2.9% | -18.1% | -16.4% |
| CSCCC(C(=O)O)N(CC1(O)OCC(O)C(O)C1O)N=O (configuration not stated) | -18.4% | -24.6% | -17.6% | -9.15% | -11.4% | -11.2% |
| CCC(Cl)COP(=O)(OCC(Cl)CC)O/C(C)=C(/C)P(=O)(OCC(Cl)CC)OCC(Cl)CC (configuration not stated) | 32.9% | 29.6% | 42.4% | 47.1% | 8.6% | 69% |
| Cc1nc(-c2cccnc2)sc1C(=O)/C=C/c1cccc([N+](=O)[O-])c1 | 27.1% | 10.6% | 23.9% | 32.2% | 5.6% | 38.9% |
| OC(CBr)(c1ccccc1)c1ccccc1 | 13.5% | 23.4% | 19.9% | 31.3% | 7% | 24.1% |
| O=S1(=O)CC(Cl)C(I)C1 (configuration not stated) | 99.4% (active) | 99.7% (active) | 99.5% (active) | 98.8% (active) | 99.5% (active) | 99.2% (active) |
| CN1CCC(C(O)c2ccccc2)CC1 (configuration not stated) | 3.95% | -3.8% | -6.15% | -24.4% | 3.95% | 5.5% |
| OC1(CSc2ccccc2)CCCCC1 | 11.1% | 22.2% | 14.5% | 1% | -10.7% | -33% |
| Cn1nc(-c2ccccc2)c(C(=O)/C=C/c2ccccc2)c(N2CCCC2)c1=O | -22.1% | -11.2% | 3.2% | -4.15% | -21.1% | -19.2% |
| O=C(O)c1ncnn1-c1ccccc1 | 4.7% | 18.9% | 17.4% | -5.95% | 18.8% | 1.55% |

| SMILES | growth inhibition [1] | growth inhibition [2] | growth inhibition [3] | growth inhibition [4] | growth inhibition [5] | growth inhibition [6] |
| --- | --- | --- | --- | --- | --- | --- |
| COc1ccc(C(c2cc3c(cc2O)OCO3)N2CCCC2)cc1 (configuration not stated) | 17% | -0.5% | 15.9% | -25.1% | 12.1% | 21.2% |
| CC1(C(=O)O)C2CCC(C2)C1C(=O)O (configuration not stated) | 11.8% | 5.8% | -2.7% | -46.1% | 3.7% | 3.35% |
| CN(/N=C/c1ccccn1)C1=NCCCCN1 | -33.5% | 3.15% | -23.1% | 22.2% | 8.9% | -8.65% |
| COc1cc(Br)cc(OC)c1Oc1cc(OC)c(OC)c(OC)c1Br | 45.8% | 12.4% | 36% | 2.4% | 10.8% | 24.9% |
| O=Cc1cc2c(cc1Br)OCO2 | 39.7% | 16.1% | 22.3% | 10.2% | -25.6% | 8.3% |
| O=C(C1OC1c1ccccc1)C1OC1c1ccccc1 (configuration not stated) | -6.05% | 10.2% | 9.55% | -12.4% | 62.1% | 37% |
| COc1ccccc1C=Nc1ccc(O)cc1 | 8.45% | 12.3% | 3.9% | -26.6% | 3.5% | 37.5% |
| C/C(CC(C)(C)C)=N/O | -24.6% | -5.2% | -21.8% | -78.7% | -14.9% | -12.9% |
| CCOC(=O)c1c(NC2=NCCC2)n[nH]c1N | 7.05% | 14.8% | 15% | 14.7% | -18.6% | 5.9% |
| N#Cc1ccccc1NC(=O)Nc1ccc(Cl)cc1Cl | 16.4% | -7.35% | 27% | -0.25% | 4.35% | 10.6% |
| CC(O)c1ccccc1Br (configuration not stated) | -9.65% | -15.1% | -16.2% | -13.4% | -36.5% | -21% |
| COc1cc(C(O)C(=O)c2cnc3cc([N+](=O)[O-])ccc3n2)ccc1O (configuration not stated) | 24.8% | 11.3% | -10.8% | 2.15% | -19% | -1.95% |
| COC(=O)C1(C(=O)Nc2ccccc2)N=N1 | 13.7% | 7.55% | 2.5% | 3.35% | -4.45% | 8.15% |
| CC(=Nc1cccc(C(F)(F)F)c1)c1c(O)cc(C)oc1=O | 9.25% | 14.8% | 24.9% | 11.7% | 28.2% | 35.1% |
| N#CC(C#N)SCc1ccccc1 | 17.1% | 2.25% | -5.4% | 6.25% | 9.3% | 17.8% |
| COc1ccc2c(c1)N(CC(C)CN(C)C)c1ccccc1S2 (configuration not stated) | 0.75% | 25.7% | -0.95% | -3.75% | 39.5% | 11.4% |
| COc1ccc([N+](=O)[O-])c(C#N)c1 | 5.95% | -2.2% | 3.35% | -9.75% | -9.4% | -46.6% |
| COc1cc(N)c(OC)nn1 | -1.1% | 9.4% | 3.15% | -14.8% | 11.3% | -10.4% |
| C/C=C/C(C/C=C(\C)CO[Si](C)(C)C(C)(C)C)O[Si](C)(C)C(C)(C)C (configuration not stated) | 1.1% | -14.5% | -6.45% | -8.45% | 4.9% | 2.95% |
| CC(=S)NC=C(C(N)=O)C(N)=O | 6.65% | 1.05% | 11.7% | 16% | -4.2% | -16.5% |
| CCOc1c(N=Nc2ccccc2C)c(C)nn1C(N)=S | 18.1% | 0.7% | 18.3% | -24.6% | 21.1% | 23.1% |
